These results are taken from PubChem BioAssay AID1063 (University of Pittsburgh Molecular Library Screening Center, 2008).

Among all 200,000 compounds or so, about 18,000 (9%) were called active. Shown is part of a subset that was picked to be rich in actives. Unmarked numbers belong to inactive results. Cut-off read from the data, not from the text of the source: active = inhibition above about 50%; inactive = the rest.

What is called inhibition is the relative decrease from the control value, in per cent.

A short description of the test: antileishmanial activity against promastigotes – primary screen (AID 1063).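 Note: promastigotes grown with compound for 44 hours at 28 °C.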 Conditions: Leishmania major promastigotes, resazurin fluorescence viability; at 10 µM; active compounds read high. Background: Resazurin is reduced to fluorescent resorufin, in cell work by metabolically active cells.
As for `CC(C)C(=O)NCc1cc(-c2ccc(Cl)cc2)no1`, the inhibition was 1.34%.

As to `Cc1nccc(-c2ccc(-n3c(C)ccc3C)cc2)n1`, the inhibition is 41.6%.

Consider `CNC(=O)c1ccsc1NC(=O)c1ccc(S(=O)(=O)N2CCOCC2)cc1`, for which the inhibition was 12.3%.

Regarding `OCCC1CN(Cc2ccccc2-c2ccco2)CCN1Cc1ccsc1` (stereo unspecified), the inhibition was 9.42%.

On to `COc1ccc(OC)c(-n2c(=S)[nH]c3cc(C(=O)N4CCCCC4)ccc3c2=O)c1`, for which the inhibition is -7.75%.

For the molecule `COc1cccc2cc(/C(C)=N/NC(=O)c3ccco3)oc12`, the inhibition was 31%.

With `O=C(Cn1cnc([N+](=O)[O-])n1)NCCc1ccccc1`, the inhibition is 21.8%.

For the molecule `Cc1cc(NC(=O)CSCc2ccccc2C)no1`, the inhibition was -8.79%.

Regarding `CCCCS(=O)c1snnc1C` (stereo unspecified), the inhibition is -4.06%.

`CSc1ccc(S(=O)(=O)NCc2ccc(Cl)cc2)cc1`: the inhibition was -1.27%.

Consider `COc1ccccc1C(=O)C(O)c1ccccc1OC` (stereo unspecified), for which the inhibition is 1.96%.

Consider `CCCC(=O)OCC(=O)Nc1cc(Cl)ccc1[N+](=O)[O-]`, for which the inhibition was -6.12%.

Regarding `O=C(c1cccc(C(=O)N2CCN(c3ccc(F)cc3)CC2)c1)N1CCN(c2ccc(F)cc2)CC1`, the inhibition is -10.6%.

Take `Cc1onc(-c2ccccc2Cl)c1C(=O)NCCn1ccc2ccccc21`: the inhibition was 5.91%.

For `O=C(NCc1ccncc1)NC12CC3CC(CC(C3)C1)C2`, the inhibition is 1.04%.

Take `Cc1nc2c(-c3ccc(F)cc3)c(C)nn2c(C)c1CCC(=O)NCc1ccco1`: the inhibition was -2.49%.

With `CCS(=O)(=O)c1ccc(C(=O)NC)c(Cl)c1Cl`, the inhibition is 2.32%.

On to `O=C(Cc1ccc(S(=O)(=O)N2CCCC2)s1)NC1CCCCCC1`, for which the inhibition was 93.5% (active).

In the case of `COC(=O)c1cccnc1NC(=S)NC(C)C`, the inhibition was -3.71%.

With `Cc1ccc(NC(=O)c2oc(=O)c3ccccc3c2-c2ccccc2)c(C)c1`, the inhibition is 55.8% (active).

Consider `CCOC(=O)C1CCN(C(=O)C2CCN(S(=O)(=O)c3c(C)noc3C)CC2)CC1`, for which the inhibition is -2.98%.

Consider `COc1ccc(CCNC(=O)CCCCn2c(=O)[nH]c3ccccc3c2=O)cc1OC`, for which the inhibition is 1.29%.

`CC(=O)N/N=C/c1cc2c(cc1[N+](=O)[O-])OCO2`: the inhibition was -2.52%.

Regarding `NS(=O)(=O)c1cccc(NC(=O)CSc2nc3ccccc3n2-c2ccccc2)c1`, the inhibition was 9.64%.

For `O=C(NCc1cccnc1)c1cccc(-c2cc3ccccc3oc2=O)c1`, the inhibition is 3.42%.

With `CCOc1cc(NC(=S)NCCCOC)c(OCC)cc1NC(=O)c1ccco1`, the inhibition is 36.4%.

As for `Cc1cccc2cc(CN(Cc3cccs3)C(c3nnnn3C3CCCC3)C(C)C)c(=O)[nH]c12` (stereo unspecified), the inhibition is 90.3% (active).

On to `CCCCCCCC1(C)NC(=O)N(CC(=O)Nc2cc(C)on2)C1=O` (stereo unspecified), for which the inhibition was 20.5%.

As for `CC(=O)Nc1ccc(C(=O)CSc2nc3ccc(C)cc3[nH]2)cc1`, the inhibition was 52.9% (active).

Consider `O=C(c1ccncc1)N1CCN(c2ccc3ccccc3n2)CC1`, for which the inhibition was -1.56%.

Consider `O=C(N/C(=C\c1ccc(F)cc1)C(=O)N1CCCCCC1)c1ccccc1`, for which the inhibition was -5.92%.

Turning to `COc1cccc(OCC(O)CN2CCN(CCO)CC2)c1` (stereo unspecified), the inhibition was -0.73%.

On to `COc1cc(CNC2CCCCC2)c(Br)cc1OC1CCCC1`, for which the inhibition was 60.8% (active).

`Cc1nn(C)c(C)c1Sc1ccccc1N`: the inhibition was -5.83%.

Consider `COc1ccc(/C=C/C(=O)OCC(=O)Nc2cccc(Oc3ccccc3)c2)c(OC)c1`, for which the inhibition was -2.55%.

Take `CCc1nc2ccccc2c(C(=O)OC2CCCCC2=O)c1C` (stereo unspecified): the inhibition was 7.85%.

Regarding `Fc1cccc2ncnc(OCc3ccccc3)c12`, the inhibition is -9.83%.

With `COC(=O)N/N=C/c1cn(CCCOc2ccc(C)cc2)c2ccccc12`, the inhibition is 55.6% (active).

For the molecule `CCC(c1nnnn1Cc1ccco1)N(CCc1ccccc1)Cc1cc2ccc(OC)cc2[nH]c1=O` (stereo unspecified), the inhibition is 85.7% (active).

Regarding `CCN(CC)CCNS(=O)(=O)c1ccc(/C=C/C(=O)O)cc1`, the inhibition is -2.33%.

Take `CCN1CCN(c2cc3nc(C)n(Cc4ccccc4)c(=O)c3cc2NC(=O)c2ccccc2F)CC1`: the inhibition was 98.3% (active).

On to `COc1ccccc1CC(=O)Nc1ccc(F)cc1F`, for which the inhibition is -6.42%.

Turning to `CC(=O)NCCC(=O)Nc1cc(S(=O)(=O)N2CCOCC2)ccc1N1CCOCC1`, the inhibition was 0.47%.

As to `CN(C)c1ccc(CNC2C3CC4CC(C3)CC2C4)cc1` (stereo unspecified), the inhibition was 75.6% (active).

As to `C/C(CC1CC(C)(C)OC1=O)=N/Nc1nc(-c2ccccc2)cs1` (stereo unspecified), the inhibition is 55.5% (active).

Take `Fc1ccc2nc(Nc3nc4c(s3)CCCC4)sc2c1`: the inhibition is 77.9% (active).

`C=CCn1c(N)c(C(=O)OCC(C)C)c2nc3ccccc3nc21`: the inhibition is 61% (active).

`Cn1cc([N+](=O)[O-])c(C(=O)Nc2ccc3c(c2)OCCO3)n1`: the inhibition was 10.7%.

On to `COc1cc(CN2CCN(Cc3ccc(C)cc3)CC2)c([N+](=O)[O-])cc1OC`, for which the inhibition is 53.4% (active).

For `NC(N)=Nc1nc2ccc(Br)cc2c(=O)[nH]1`, the inhibition is 16.6%.

In the case of `CC1(C)CC(N(Cc2ccccc2)C(=O)Cc2ccccc2)CCO1` (stereo unspecified), the inhibition was 3.41%.

Take `CN(CC(=O)NCCc1ccccn1)S(=O)(=O)c1ccc(Cl)cc1`: the inhibition is 6.18%.

As to `CC(=O)Nc1cccc(C(=O)Nc2nc(C)cs2)c1`, the inhibition is 11.8%.

Consider `CCO[C@H]1OC(C(=O)N2CCCCCCC2)=C[C@@H](c2ccc(C(F)(F)F)cc2)[C@@H]1CCCO`, for which the inhibition was -8.31%.

In the case of `NNc1nc2c(Cl)cccc2s1`, the inhibition is 99.1% (active).

As to `CC1CN(C(=O)c2ccc3c(c2)OCO3)OC(c2ccccc2)O1` (stereo unspecified), the inhibition is 71.5% (active).

For `O=C(NCCCN1CCOCC1)c1ccccc1NS(=O)(=O)c1ccc(Br)cc1`, the inhibition was -7.24%.

Turning to `O=C(CSc1ncn[nH]1)NCc1ccc2c(c1)OCO2`, the inhibition is -2.48%.

As for `O=C(c1cccs1)N1CCCC(c2nc(-c3ccc(F)cc3)no2)C1` (stereo unspecified), the inhibition was -8.27%.

`O=C(CC12CC3CC(CC(C3)C1)C2)NCc1ccco1`: the inhibition is -4.33%.

Take `c1cnc(NC2C3CC4CC(C3)CC2C4)nc1` (stereo unspecified): the inhibition is 27.5%.

For `CCOc1ccccc1-n1c(SCC(=O)NCc2ccco2)nnc1-c1ccncc1`, the inhibition is 67.1% (active).

For `CCOC(=O)/C=c1\s/c(=C\c2ccc(C#N)cc2)c(=O)n1CC(=O)Nc1cccc(C)c1C`, the inhibition is -1.97%.

`COc1ccc(CN2CCNC(=O)C2CC(=O)N(C)Cc2ccccn2)cc1OC` (stereo unspecified): the inhibition is 0.79%.

Take `Cc1cccc(-c2ncc(CN3CCC(CO)(CCCc4ccccc4)CC3)cn2)c1`: the inhibition is 15.9%.

`Cc1cccc(N(CC(=O)N2CCOCC2)S(C)(=O)=O)c1`: the inhibition is 0.32%.

With `COc1cccc(-n2c(SCC(=O)NC3CCCCC3)nc3n[nH]c(C)c3c2=N)c1`, the inhibition is 20.6%.

Turning to `CC(C)C(=O)Nc1ccc2oc(=O)ccc2c1`, the inhibition is 2.46%.

As to `COC(=O)Cc1ccc(NC(=S)NCc2ccco2)cc1`, the inhibition was -3.07%.

Take `COCCNC(=O)NC(=O)COC(=O)C1(c2ccc(Cl)cc2)CC1`: the inhibition is -5.98%.

For `O=C(/C=C/c1ccc(F)cc1)Nc1cccc(S(=O)(=O)Nc2cccc(C(F)(F)F)c2)c1`, the inhibition is 50.4% (active).

In the case of `O=[N+]([O-])c1cccc(C2=NCCS2)c1`, the inhibition is -6.13%.

Consider `O=C(Nc1ccccc1)c1ccc2c(c1)OCO2`, for which the inhibition was -3.43%.

As to `CCCNC(=O)c1c(Cl)cnn1-c1ccc(C)cc1`, the inhibition is 6.12%.

For the molecule `Cc1cccn2c(=O)c3cc(C(=O)N4COCC4(C)C)n(C)c3nc12`, the inhibition is 89.9% (active).

For `COc1ccc(-c2ccc(CCC(=O)O)n2-c2ccc(O)cc2)cc1`, the inhibition was -1.18%.

As to `CC(C)N(C(=O)Cn1cc(SCC(=O)N2CCCC2)c2ccccc21)C(C)C`, the inhibition is -0.03%.

In the case of `O=C(c1cccs1)N1CCN(C(=O)N2CCOCC2)CC1`, the inhibition is -6.96%.

Take `COc1ccc(C2OCC3(CO2)SC(=O)NC3=O)cc1OC` (stereo unspecified): the inhibition is -7.62%.

As for `OCCNCc1cccc(OCc2ccccc2Cl)c1`, the inhibition was 88.8% (active).

Turning to `CN(C(=O)CSc1nnc(Nc2ccccc2)s1)C1CCS(=O)(=O)C1` (stereo unspecified), the inhibition is -3.39%.

On to `COc1ccc(-c2csc(-c3cccs3)n2)cc1OC`, for which the inhibition is 0.19%.

As to `Cc1ccc(-c2csc(NC(=O)Cn3[nH]c(=O)c4ccccc4c3=O)n2)cc1`, the inhibition is 5.27%.

`CCCCn1nc(C(=O)OCC(=O)Nc2sccc2C(N)=O)c2ccccc2c1=O`: the inhibition is -6.96%.

In the case of `Cc1ccc(S(=O)(=O)N2CCC(N3CCCCCC3)CC2)cc1`, the inhibition was 95.3% (active).

On to `S=c1ccc2ccccc2[nH]1`, for which the inhibition is -8.39%.

For `Cc1ccc(Oc2cc(NC(=O)CCCn3nc(C)c([N+](=O)[O-])c3C)cc([N+](=O)[O-])c2)cc1`, the inhibition was 98.4% (active).

Take `CN(C)S(=O)(=O)c1cccc(NC(=O)COC(=O)/C=C/c2cccs2)c1`: the inhibition was -4.76%.

In the case of `O=C(O)c1ccccc1-c1ccccc1C(=O)NCc1cccnc1`, the inhibition was -6.64%.

Take `CCOc1ccc(C(=O)Nc2nccs2)cc1[N+](=O)[O-]`: the inhibition was 48.5%.

With `CC(=O)Nc1ccc(Nc2c([N+](=O)[O-])cc(S(C)(=O)=O)cc2[N+](=O)[O-])cc1`, the inhibition is 10.8%.

As to `c1ccc(C(c2ccccc2)N2CCN(Cc3nnnn3C3CCCCC3)CC2)cc1`, the inhibition was 9.22%.

Regarding `COCCNC(=O)CCCn1c(=O)c2ccccc2n(Cc2cccc([N+](=O)[O-])c2)c1=O`, the inhibition was 4.7%.

`CC1CCN(C(=S)c2cccc(O)c2)CC1`: the inhibition was 0.69%.

As for `Cc1[nH]c2ccccc2c1SCC(=O)Nc1nccs1`, the inhibition was 2.27%.

On to `CCOC(=O)CCCN1CC(O)=C(c2nc3ccccc3s2)C1=N`, for which the inhibition was 17%.
